PubChem BioAssay (NCATS)
Where “and” joins values, the source holds several entries; their conditions need not be identical. Identical values can stand only once. Results filed as inconclusive are left out. Values without a mark were called inactive. Calls of active or inactive are those of the source. Calls follow the shape of the dose curve; as a rule, active = well fitted curve in the direction sought with a large enough effect; inconclusive = small, poorly fitted or top-dose-only effect, or another doubt; inactive = no such curve, though single readings can be large; an effect the other way counts as inactive or inconclusive.

System: Zika virus NS2B-NS3 protease (linked)
Test: 384 well plate NINDS AMC confirmatory qHTS for Zika virus inhibitors (AID 1347163); also: potency is read from the fitted curve at half-maximal effect; nearly all actives have a fitted effect of over 50% in size
Conditions: Recombinant NS2B-NS3 protease, Ac-VKTGKR-AMC fluorescence
How it was run: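 Enzyme (5, 30 or 60 nM final) first met test compounds for ~15 min. The AMC-tagged peptide Ac-VKTGKR-AMC followed at 30 microM. Fluorescence was then recorded at 25 min and scaled against no-enzyme and no-inhibitor wells.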

| SMILES | Potency |
| --- | --- |
| CC1=C(O)C(=O)C=C2C1=CC=C1[C@@]2(C)CC[C@@]2(C)[C@@H]3C[C@](C)(C(=O)O)CC[C@]3(C)CC[C@]12C | 79.4 µM (active) |
| O=C(O)c1cc(Oc2ccc(C(F)(F)F)cc2Cl)ccc1[N+](=O)[O-] | 562 µM (active) |
| CN(C)[C@@H]1C(=O)C(C(N)=O)=C(O)[C@@]2(O)C(=O)C3=C(O)c4c(O)cccc4[C@@](C)(O)[C@H]3[C@H](O)[C@@H]12 | 158 µM (active) and 8.91 µM (active) |
| O=C1C(I)=CC(=C(c2cc(I)c(O)c(I)c2)c2ccccc2C(=O)O)C=C1I | 50.1 µM (active) |

System: Zika virus NS2B-NS3 protease (linked construct)
Test: 384 well plate NINDS Rhodamine confirmatory qHTS for Zika virus inhibitors (AID 1347164);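 also: fluorescence from protease cleavage of Ac-LKRR-rhodamine 110 substrate; potency is read from the fitted curve at half-maximal effect; nearly all actives have a fitted effect of over 65% in size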
Conditions: rhodamine-110 peptide substrate fluorescence
How it was run: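 Linked protease at a final 5 nM, 30 nM or 60 nM was preincubated ~15 min with compounds, then given 10 microM Ac-LKRR-Rhodamine 110. Fluorescence (ex 485/em 538 nm) after 25 min in the dark at room temperature.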

| SMILES | Potency |
| --- | --- |
| CC1=C(O)C(=O)C=C2C1=CC=C1[C@@]2(C)CC[C@@]2(C)[C@@H]3C[C@](C)(C(=O)O)CC[C@]3(C)CC[C@]12C | 28.2 µM (active) |
| O=C(O)c1cc(Oc2ccc(C(F)(F)F)cc2Cl)ccc1[N+](=O)[O-] | 316 µM (active) |
| CN(C)[C@@H]1C(=O)C(C(N)=O)=C(O)[C@@]2(O)C(=O)C3=C(O)c4c(O)cccc4[C@@](C)(O)[C@H]3[C@H](O)[C@@H]12 | 50.1 µM (active) and 2.51 µM (active) |
| O=C1C(I)=CC(=C(c2cc(I)c(O)c(I)c2)c2ccccc2C(=O)O)C=C1I | 8.91 µM (active) |

Target: Lysine-specific demethylase 5B (Homo sapiens) (UniProt Q9UGL1)
Test: Optimization screen for KDM5B Histone Demethylases FDH coupled qHTS against the LOPAC library (AID 1347166); also: 0% is about no effect
Conditions: KDM5B demethylation, FDH-coupled NADH fluorescence (FDH is formaldehyde dehydrogenase); series mostly up to 57.5 µM; activity, negative = inhibition: at the top concentration
How it was run: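 KDM5BDeltaAP (200nM final) in 50mM HEPES pH 7.5, 0.01% Tween-20 was preincubated with compound for 10 min at room temperature. A substrate mix of 12.5uM H3K4Me3, 25uM a-ketoglutarate, ascorbate, Fe2+, NAD+ and formaldehyde dehydrogenase was then added. NADH fluorescence (340/450 nm) was read initially and after 30 min.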

Lysine-specific demethylase 5B (Homo sapiens), sequence (Q9UGL1 whole entry, looked up): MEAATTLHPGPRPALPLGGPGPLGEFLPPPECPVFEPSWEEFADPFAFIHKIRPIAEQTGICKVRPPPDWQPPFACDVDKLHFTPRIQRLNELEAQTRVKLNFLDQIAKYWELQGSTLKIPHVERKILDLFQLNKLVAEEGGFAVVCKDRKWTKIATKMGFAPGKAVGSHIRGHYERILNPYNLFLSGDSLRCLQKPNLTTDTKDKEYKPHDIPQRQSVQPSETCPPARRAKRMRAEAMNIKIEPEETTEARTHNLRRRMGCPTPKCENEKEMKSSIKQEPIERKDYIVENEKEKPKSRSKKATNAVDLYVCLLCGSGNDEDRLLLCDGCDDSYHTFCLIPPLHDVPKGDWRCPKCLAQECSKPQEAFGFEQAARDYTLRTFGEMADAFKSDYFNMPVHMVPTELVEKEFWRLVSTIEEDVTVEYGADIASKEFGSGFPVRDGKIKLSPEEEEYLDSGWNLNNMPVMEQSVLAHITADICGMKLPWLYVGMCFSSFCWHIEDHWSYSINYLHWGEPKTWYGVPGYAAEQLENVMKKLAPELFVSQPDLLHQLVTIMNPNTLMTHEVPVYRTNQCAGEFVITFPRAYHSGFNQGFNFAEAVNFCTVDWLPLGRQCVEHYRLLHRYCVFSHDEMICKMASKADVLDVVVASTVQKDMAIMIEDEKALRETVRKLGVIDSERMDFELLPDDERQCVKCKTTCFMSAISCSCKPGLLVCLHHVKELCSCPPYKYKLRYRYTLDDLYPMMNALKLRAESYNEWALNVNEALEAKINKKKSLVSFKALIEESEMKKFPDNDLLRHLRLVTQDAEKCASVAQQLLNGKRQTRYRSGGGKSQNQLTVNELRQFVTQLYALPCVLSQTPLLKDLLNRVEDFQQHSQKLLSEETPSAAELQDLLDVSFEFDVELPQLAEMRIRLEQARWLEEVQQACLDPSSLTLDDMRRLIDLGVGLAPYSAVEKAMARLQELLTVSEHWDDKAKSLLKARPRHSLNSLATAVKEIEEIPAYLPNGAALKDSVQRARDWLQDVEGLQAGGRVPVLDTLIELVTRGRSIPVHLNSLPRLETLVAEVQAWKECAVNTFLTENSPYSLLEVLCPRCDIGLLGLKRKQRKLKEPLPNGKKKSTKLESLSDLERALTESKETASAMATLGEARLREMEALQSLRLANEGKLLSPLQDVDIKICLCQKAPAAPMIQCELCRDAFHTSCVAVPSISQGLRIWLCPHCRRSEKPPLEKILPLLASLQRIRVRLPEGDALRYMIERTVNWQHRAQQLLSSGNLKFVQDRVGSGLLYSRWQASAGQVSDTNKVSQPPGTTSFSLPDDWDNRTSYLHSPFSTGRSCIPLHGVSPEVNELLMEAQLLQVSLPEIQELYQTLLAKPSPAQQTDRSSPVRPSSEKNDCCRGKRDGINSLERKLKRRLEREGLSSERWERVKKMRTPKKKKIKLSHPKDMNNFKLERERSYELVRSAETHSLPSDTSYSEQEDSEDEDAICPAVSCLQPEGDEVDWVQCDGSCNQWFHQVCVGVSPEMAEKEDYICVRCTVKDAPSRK

| SMILES | activity, negative = inhibition | outcome |
| --- | --- | --- |
| CC1=NN=C(c2ccc(N)cc2)c2cc3c(cc2C1)OCO3 | -23.8% | – |
| Cn1cnc(CCN)c1 | -6.57% | – |
| NCc1cc(=O)[nH]o1 | -2.29% | – |
| CCCN(CCC)C1CCc2ccc(O)cc2C1 (stereo not given) | -5.57% | – |
| Clc1cnc(Oc2ccc(Oc3ncc(Cl)cc3Cl)cc2)c(Cl)c1 | -7.93% | – |
| C#CCOC(=O)C1=CCCN(C)C1 | -4.63% | – |
| CS(=N)(=O)CC[C@H](N)C(=O)O (stereo not given in full) | -5.65% | – |
| O=C(O)Cc1cnc[nH]1 | -2.96% | – |
| CC[C@@]1(O)C(=O)OCc2c1cc1n(c2=O)Cc2cc3ccccc3nc2-1 | 565% | – |
| CCCN1CCO[C@@H]2c3cc(O)ccc3OC[C@H]21 | – | inactive |
| O=C(Cc1ccc(Cl)c(Cl)c1)N1CCCCC1CN1CCCC1 (stereo not given) | -6.44% | – |
| NC(N)=NOCCC(N)C(=O)O (stereo not given) | 2.2% | – |
| CN[C@@H]1C[C@@H](c2ccc(Cl)c(Cl)c2)c2ccccc21 | -10.2% | – |
| C[C@@H]1O[C@H](C[N+](C)(C)C)C[C@H]1O | -9.81% | – |
| O=C(N[C@H]1CN2CCC1CC2)c1ccc(Cl)cc1 | 0.478% | – |
| CC(Cc1ccc(O)cc1)NCC(O)c1cc(O)cc(O)c1 (stereo not given) | -8.76% | – |
| C[C@]12N[C@H](Cc3ccccc31)c1ccccc12 | -4.12% | – |
| CC[C@@H](C(N)=O)N1CCCC1=O | -1.49% | – |
| Cc1c(C(=O)c2cccc3ccccc23)c2cccc3c2n1[C@H](CN1CCOCC1)CO3 | -15.1% | – |
| CNCCc1c[nH]c2ccc(O)cc12 | -26% | – |
| COc1cc(C(O)CN)ccc1O (stereo not given) | -3.81% | – |
| O=C(O)CC[N+](=O)[O-] | -7.22% | – |
| S=C(NC1CCCCC1)N1CCC(c2cnc[nH]2)CC1 | -5.95% | – |
| CC(=O)[C@H]1CCC2C3CC[C@H]4C[C@H](O)CC[C@]4(C)C3CC[C@@]21C (stereo not given in full) | -2.53% | – |

System: not listed separately
Test: Tertiary RLuc qRT-PCR qHTS assay for Zika virus inhibitors (AID 1347169); also: top concentration of the series differs between compounds; % is scaled to controls: 0 for no effect and ±100 for the full control effect; nearly all actives have a fitted effect of over 55% in size
Conditions: infected Vero cells, reporter luminescence, 48-72 h; series mostly up to 45.9 µM; activity change, negative = inhibition: at the top concentration
How it was run: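 Vero cells (1,000 per well) plated overnight at 37 degrees C, treated with compound in DMSO, then infected with recombinant ZIKV-RLuc (Cambodian) at MOI 1-2 for 48-72 hrs. Live-cell Renilla luciferase substrate added; luminescence read after 1-1.5 hrs.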

| SMILES | activity change, negative = inhibition |
| --- | --- |
| O=C(O)c1cc(Oc2ccc(C(F)(F)F)cc2Cl)ccc1[N+](=O)[O-] | 35.5% [at 1.74 µM] |
| CN(C)[C@@H]1C(=O)C(C(N)=O)=C(O)[C@@]2(O)C(=O)C3=C(O)c4c(O)cccc4[C@@](C)(O)[C@H]3[C@H](O)[C@@H]12 | -12.8% |
| O=C1C(I)=CC(=C(c2cc(I)c(O)c(I)c2)c2ccccc2C(=O)O)C=C1I | 34.1% [at 1.74 µM] |
